# Experimental data as given in publication PMC7862700, “An all-to-all approach to the identification of sequence-specific readers for epigenetic DNA modifications on cytosine”.
# Key:
# Experiment in all cases: DAPPL (digital affinity profiling via proximity ligation, sequencing); 10 mM Tris-HCl pH 7.5, 50 mM NaCl, 1 mM DTT, 4% glycerol, room temperature, 30 min; GST-TFs on glutathione beads, 16-mer random dsDNA library, 0.1% formaldehyde crosslink after washing; high values mean tight binding
# FLI1 = target: T1, FLI1 (Homo sapiens, UniProt Q01543 1-452); conditions: protein: recombinant; tags: N-terminal GST; dsDNA, one strand shown
# T1 sequence: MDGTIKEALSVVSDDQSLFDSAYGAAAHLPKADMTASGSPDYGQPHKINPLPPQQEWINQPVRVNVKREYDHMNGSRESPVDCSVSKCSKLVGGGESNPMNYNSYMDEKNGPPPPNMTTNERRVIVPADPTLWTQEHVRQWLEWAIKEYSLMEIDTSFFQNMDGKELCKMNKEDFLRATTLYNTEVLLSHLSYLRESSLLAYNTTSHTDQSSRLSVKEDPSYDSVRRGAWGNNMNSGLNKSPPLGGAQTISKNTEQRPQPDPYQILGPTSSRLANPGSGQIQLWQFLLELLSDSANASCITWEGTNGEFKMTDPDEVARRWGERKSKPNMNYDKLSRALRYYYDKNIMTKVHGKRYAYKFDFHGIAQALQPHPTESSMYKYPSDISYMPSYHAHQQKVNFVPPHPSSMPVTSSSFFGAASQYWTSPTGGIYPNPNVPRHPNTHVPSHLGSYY
# In short: (§1)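 Beads coated with glutathione captured GST-fused human transcription factors that had been expressed in yeast, and the factors were then given DNA barcodes and pooled with a tag-only sample. The pools were incubated with 200 nmole of a random double-stranded 16-mer DNA library in Tris/NaCl/DTT/glycerol buffer for 30 min at room temperature, washed, crosslinked with 0.1% formaldehyde and proximity-ligated with BsaI/T4 ligase at 37 °C for 1 h. PCR amplification and Illumina NextSeq500 sequencing came last. Binding signal is each hexamer's read frequency for a factor divided by its frequency for the tag-only sample.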
# ELK1 = target: T2, ELK1 (Homo sapiens, UniProt P19419 1-428); conditions: protein: recombinant; tags: N-terminal GST; dsDNA, one strand shown
# T2 sequence: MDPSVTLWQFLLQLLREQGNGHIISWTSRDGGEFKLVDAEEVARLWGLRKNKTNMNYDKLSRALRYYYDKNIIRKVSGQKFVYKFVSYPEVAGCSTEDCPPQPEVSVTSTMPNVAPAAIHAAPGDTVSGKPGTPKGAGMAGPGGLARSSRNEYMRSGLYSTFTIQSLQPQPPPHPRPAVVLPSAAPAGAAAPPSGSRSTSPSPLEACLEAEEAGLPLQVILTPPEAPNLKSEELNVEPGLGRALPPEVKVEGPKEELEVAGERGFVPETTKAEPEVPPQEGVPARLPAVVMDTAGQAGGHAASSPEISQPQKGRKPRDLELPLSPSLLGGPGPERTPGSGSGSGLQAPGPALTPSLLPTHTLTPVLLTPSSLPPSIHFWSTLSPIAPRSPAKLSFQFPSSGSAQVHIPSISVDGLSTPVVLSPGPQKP
# In short: as §1
# GABPA = target: T3, GABPA (Homo sapiens, UniProt Q06546 1-454); conditions: protein: recombinant; tags: N-terminal GST; dsDNA, one strand shown
# T3 sequence: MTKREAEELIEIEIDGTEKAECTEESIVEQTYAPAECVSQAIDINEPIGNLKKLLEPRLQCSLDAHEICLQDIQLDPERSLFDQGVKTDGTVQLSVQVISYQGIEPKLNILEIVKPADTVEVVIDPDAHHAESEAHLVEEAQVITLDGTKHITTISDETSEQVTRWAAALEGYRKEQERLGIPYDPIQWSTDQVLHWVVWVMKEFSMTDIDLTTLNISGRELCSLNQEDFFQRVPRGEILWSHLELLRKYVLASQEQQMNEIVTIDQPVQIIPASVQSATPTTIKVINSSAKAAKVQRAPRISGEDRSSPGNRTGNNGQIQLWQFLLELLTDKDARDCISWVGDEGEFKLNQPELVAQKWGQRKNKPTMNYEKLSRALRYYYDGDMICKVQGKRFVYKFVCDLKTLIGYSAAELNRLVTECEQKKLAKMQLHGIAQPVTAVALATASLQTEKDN
# In short: as §1
# ERG = target: T4, ERG (Homo sapiens, UniProt P11308 1-479); conditions: protein: recombinant; tags: N-terminal GST; dsDNA, one strand shown
# T4 sequence: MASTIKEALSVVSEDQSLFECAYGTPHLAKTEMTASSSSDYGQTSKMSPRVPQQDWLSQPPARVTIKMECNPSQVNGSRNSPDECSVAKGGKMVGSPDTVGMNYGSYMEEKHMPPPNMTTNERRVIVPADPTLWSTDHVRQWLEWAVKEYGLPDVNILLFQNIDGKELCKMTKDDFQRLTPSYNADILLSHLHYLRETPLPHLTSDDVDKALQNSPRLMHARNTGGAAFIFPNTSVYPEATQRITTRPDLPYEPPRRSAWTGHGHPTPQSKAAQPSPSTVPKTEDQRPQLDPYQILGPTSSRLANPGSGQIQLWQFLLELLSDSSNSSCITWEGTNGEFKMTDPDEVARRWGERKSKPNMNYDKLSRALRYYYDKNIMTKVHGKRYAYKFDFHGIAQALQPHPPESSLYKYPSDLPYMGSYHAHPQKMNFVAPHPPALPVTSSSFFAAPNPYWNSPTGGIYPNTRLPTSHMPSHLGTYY
# In short: as §1
# ELF1 = ELF1 (Homo sapiens, UniProt P32519 1-619); conditions: protein: recombinant; tags: N-terminal GST; dsDNA, one strand shown
# ELF1, sequence (P32519 whole entry): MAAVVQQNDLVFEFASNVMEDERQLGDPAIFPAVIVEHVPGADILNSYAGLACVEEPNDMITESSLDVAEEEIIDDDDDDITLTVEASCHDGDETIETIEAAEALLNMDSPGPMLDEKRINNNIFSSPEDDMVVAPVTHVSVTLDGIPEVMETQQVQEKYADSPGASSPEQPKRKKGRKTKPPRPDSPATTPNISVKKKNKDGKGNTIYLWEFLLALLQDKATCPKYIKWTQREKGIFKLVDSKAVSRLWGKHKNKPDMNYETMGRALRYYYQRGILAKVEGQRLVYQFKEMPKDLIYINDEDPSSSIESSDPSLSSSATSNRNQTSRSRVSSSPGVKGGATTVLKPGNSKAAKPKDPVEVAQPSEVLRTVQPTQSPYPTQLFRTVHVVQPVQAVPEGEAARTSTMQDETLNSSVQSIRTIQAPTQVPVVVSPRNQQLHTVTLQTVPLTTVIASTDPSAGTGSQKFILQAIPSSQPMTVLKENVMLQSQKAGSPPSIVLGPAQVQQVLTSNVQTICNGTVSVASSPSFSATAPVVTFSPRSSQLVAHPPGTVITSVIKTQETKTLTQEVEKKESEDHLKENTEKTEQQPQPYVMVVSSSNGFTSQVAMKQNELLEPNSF
# In short: as §1
# EHF = target: T5, EHF (Homo sapiens, UniProt Q9NZC4 1-300); conditions: protein: recombinant; tags: N-terminal GST; dsDNA, one strand shown
# T5 sequence: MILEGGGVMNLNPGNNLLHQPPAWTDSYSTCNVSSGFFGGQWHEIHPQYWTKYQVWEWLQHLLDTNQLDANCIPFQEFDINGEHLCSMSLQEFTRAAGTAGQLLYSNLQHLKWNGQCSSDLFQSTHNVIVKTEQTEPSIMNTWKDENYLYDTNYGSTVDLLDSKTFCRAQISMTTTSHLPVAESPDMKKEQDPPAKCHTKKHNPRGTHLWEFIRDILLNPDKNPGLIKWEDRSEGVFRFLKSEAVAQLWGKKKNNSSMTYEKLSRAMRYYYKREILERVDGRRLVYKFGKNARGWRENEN
# In short: as §1
# SPI1 = SPI1 (Homo sapiens, UniProt P17947 1-270); conditions: protein: recombinant; tags: N-terminal GST; dsDNA, one strand shown
# In short: as §1
# SPIB = SPIB (Homo sapiens, UniProt Q01892 1-262); conditions: protein: recombinant; tags: N-terminal GST; dsDNA, one strand shown
# SPIB, sequence (Q01892 whole entry): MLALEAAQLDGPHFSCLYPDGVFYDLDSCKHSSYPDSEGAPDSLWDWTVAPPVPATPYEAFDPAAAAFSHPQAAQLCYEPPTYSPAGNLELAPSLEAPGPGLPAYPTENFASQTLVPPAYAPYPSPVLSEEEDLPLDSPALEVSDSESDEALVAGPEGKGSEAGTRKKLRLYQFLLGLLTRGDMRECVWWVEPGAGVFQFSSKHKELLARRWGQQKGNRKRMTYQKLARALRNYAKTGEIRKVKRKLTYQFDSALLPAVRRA
# In short: as §1
# ELK3 = target: T6, ELK3 (Homo sapiens, UniProt P41970 1-407); conditions: protein: recombinant; tags: N-terminal GST; dsDNA, one strand shown
# T6 sequence: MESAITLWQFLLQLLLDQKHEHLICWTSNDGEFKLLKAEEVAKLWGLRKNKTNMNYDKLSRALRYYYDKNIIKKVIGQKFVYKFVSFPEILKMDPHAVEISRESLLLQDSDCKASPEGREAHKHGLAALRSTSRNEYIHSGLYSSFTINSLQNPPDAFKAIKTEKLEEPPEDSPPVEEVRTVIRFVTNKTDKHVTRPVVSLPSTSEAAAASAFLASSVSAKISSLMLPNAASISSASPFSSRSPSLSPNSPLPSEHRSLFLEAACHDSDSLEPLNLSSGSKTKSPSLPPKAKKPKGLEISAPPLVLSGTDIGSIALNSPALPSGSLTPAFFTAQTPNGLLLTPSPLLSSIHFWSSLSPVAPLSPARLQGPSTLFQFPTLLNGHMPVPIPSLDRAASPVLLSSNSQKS
# In short: as §1
# FEV = target: T7, FEV (Homo sapiens, UniProt Q99581 1-238); conditions: protein: recombinant; tags: N-terminal GST; dsDNA, one strand shown
# T7 sequence: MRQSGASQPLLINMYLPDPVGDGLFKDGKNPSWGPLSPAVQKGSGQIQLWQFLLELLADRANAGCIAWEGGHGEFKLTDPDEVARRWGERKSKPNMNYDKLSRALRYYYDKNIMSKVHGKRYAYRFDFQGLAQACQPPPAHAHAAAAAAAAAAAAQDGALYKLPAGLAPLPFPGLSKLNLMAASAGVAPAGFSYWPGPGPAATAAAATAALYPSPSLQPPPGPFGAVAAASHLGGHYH
# In short: as §1
# ETV5 = ETV5 (Homo sapiens, UniProt P41161 1-510); conditions: protein: recombinant; tags: N-terminal GST; dsDNA, one strand shown
# ETV5, sequence (P41161 whole entry): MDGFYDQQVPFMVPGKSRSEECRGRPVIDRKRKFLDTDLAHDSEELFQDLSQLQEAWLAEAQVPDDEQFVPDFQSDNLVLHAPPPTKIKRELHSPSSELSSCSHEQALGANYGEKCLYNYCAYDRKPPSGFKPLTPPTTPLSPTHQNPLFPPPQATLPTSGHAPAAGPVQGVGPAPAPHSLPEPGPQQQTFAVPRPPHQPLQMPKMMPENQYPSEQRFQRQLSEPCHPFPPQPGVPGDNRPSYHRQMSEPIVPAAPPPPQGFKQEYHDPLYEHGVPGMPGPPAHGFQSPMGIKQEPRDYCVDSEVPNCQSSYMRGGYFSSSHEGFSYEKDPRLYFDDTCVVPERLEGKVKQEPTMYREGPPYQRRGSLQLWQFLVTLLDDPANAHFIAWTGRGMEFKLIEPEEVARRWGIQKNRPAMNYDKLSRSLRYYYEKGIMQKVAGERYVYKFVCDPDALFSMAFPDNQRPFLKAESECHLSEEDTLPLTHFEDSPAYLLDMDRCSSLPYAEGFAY
# In short: as §1
# HSF1 = HSF1 (Homo sapiens, UniProt Q00613 1-529); conditions: protein: recombinant; tags: N-terminal GST; chain copies: 3; dsDNA, one strand shown
# HSF1, sequence (Q00613 whole entry): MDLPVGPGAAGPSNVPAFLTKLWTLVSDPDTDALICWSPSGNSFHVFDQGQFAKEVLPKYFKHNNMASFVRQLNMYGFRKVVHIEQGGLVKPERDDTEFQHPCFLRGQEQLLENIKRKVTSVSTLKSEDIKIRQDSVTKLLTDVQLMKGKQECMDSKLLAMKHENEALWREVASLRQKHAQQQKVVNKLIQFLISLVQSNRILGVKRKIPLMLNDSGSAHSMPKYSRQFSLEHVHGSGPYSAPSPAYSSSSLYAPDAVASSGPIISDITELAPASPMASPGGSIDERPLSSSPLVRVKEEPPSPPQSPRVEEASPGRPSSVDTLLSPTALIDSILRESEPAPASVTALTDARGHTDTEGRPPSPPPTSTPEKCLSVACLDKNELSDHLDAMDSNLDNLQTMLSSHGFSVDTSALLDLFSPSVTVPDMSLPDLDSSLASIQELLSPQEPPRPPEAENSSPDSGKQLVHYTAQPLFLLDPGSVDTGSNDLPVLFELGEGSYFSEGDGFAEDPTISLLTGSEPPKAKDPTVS
# In short: as §1
# SPIC = target: T8, SPIC (Homo sapiens, UniProt Q8N5J4 1-248); conditions: protein: recombinant; tags: N-terminal GST; dsDNA, one strand shown
# T8 sequence: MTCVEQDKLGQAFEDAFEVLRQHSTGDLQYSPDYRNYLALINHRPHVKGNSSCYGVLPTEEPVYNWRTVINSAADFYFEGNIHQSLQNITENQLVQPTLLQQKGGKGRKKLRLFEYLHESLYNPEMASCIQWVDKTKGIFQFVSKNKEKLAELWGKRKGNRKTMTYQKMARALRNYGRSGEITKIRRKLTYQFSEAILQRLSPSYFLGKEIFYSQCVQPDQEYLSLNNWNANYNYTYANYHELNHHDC
# In short: as §1
# ELF4 = ELF4 (Homo sapiens, UniProt Q99607 1-663); conditions: protein: recombinant; tags: N-terminal GST; dsDNA, one strand shown
# ELF4, sequence (Q99607 whole entry): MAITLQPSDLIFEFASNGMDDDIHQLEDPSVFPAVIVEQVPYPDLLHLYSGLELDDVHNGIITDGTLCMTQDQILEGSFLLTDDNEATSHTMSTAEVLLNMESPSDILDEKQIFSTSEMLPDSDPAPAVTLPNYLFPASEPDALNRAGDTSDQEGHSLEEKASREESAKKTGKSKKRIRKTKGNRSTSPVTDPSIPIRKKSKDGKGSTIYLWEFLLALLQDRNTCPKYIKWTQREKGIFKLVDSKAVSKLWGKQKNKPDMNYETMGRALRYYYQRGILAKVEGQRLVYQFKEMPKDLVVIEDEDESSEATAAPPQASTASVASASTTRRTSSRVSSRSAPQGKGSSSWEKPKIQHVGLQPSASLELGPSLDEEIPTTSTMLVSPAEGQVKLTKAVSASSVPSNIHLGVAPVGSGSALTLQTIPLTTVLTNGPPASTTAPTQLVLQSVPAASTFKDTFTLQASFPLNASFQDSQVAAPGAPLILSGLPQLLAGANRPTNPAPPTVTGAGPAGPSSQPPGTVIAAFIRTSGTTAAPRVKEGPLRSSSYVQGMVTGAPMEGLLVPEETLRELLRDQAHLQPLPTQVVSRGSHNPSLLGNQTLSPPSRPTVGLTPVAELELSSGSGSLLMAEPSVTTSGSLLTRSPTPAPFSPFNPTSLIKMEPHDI
# In short: as §1
# ELK4 = target: T9, ELK4 (Homo sapiens, UniProt P28324-2 1-405); conditions: protein: recombinant; tags: N-terminal GST; dsDNA, one strand shown
# T9 sequence: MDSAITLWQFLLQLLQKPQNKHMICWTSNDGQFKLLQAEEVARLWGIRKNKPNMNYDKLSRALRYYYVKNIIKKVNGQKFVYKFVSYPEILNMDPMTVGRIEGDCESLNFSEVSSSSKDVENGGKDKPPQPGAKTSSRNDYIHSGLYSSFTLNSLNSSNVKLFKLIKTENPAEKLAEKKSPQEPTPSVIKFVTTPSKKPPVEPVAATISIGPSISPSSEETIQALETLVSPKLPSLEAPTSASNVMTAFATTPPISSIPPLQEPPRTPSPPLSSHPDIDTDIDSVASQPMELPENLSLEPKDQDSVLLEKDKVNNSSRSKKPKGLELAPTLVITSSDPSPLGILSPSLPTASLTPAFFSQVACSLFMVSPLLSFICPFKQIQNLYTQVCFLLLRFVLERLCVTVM
# In short: as §1
# ETV2 = target: T10, ETV2 (Homo sapiens, UniProt O00321 1-342); conditions: protein: recombinant; tags: N-terminal GST; dsDNA, one strand shown
# T10 sequence: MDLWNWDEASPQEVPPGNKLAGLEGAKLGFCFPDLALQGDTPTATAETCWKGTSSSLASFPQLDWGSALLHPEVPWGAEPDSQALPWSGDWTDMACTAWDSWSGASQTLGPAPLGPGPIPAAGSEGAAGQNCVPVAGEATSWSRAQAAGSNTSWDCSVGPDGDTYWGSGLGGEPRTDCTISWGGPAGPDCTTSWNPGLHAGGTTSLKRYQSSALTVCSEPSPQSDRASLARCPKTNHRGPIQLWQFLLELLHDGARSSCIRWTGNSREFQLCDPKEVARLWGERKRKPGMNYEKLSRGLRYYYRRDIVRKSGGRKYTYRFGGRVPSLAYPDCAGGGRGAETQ
# In short: as §1
# ELF3 = target: T11, ELF3 (Homo sapiens, UniProt P78545 1-371); conditions: protein: recombinant; tags: N-terminal GST; dsDNA, one strand shown
# T11 sequence: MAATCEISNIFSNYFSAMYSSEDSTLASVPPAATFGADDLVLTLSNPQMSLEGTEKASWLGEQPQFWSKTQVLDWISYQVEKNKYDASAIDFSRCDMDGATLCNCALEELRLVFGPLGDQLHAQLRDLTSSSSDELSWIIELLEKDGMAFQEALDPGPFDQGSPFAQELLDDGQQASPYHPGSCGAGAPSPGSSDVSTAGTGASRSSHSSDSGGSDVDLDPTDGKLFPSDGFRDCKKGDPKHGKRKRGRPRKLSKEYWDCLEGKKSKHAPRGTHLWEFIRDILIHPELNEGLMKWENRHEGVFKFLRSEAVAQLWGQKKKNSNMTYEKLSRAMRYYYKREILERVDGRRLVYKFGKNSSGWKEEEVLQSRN
# In short: as §1
# CRX = CRX (Homo sapiens, UniProt O43186 1-299); conditions: protein: recombinant; tags: N-terminal GST; dsDNA, one strand shown
# CRX, sequence (O43186 whole entry): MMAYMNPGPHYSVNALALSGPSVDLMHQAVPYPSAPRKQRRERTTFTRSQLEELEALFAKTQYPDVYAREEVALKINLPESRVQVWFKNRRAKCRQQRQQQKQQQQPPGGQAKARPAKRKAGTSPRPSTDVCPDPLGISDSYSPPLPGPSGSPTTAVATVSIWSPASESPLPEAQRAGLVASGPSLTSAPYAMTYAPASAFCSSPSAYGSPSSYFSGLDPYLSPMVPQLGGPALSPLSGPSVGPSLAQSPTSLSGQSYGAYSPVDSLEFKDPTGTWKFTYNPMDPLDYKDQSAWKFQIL
# In short: as §1
# ETV1 = ETV1 (Homo sapiens, UniProt P50549 1-477); conditions: protein: recombinant; tags: N-terminal GST; dsDNA, one strand shown
# ETV1, sequence (P50549 whole entry): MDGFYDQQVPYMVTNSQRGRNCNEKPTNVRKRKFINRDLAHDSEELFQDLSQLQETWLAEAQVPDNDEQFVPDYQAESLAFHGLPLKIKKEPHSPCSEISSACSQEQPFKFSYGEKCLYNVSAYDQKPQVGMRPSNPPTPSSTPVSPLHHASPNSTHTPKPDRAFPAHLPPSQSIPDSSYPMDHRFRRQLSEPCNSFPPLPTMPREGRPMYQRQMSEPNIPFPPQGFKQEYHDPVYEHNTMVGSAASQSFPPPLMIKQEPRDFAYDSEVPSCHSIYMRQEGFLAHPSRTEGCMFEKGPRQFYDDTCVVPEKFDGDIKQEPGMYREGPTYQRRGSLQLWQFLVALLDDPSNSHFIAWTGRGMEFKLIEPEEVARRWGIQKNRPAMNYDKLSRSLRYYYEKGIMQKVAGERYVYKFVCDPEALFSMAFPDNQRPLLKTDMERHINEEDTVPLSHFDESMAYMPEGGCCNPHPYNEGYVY
# In short: as §1
sequence,measurement,setting,value
ATCCCC,binding signal,FLI1,"1.47 fold enrichment (6-mer frequency, TF over GST control)"
same,binding signal,ELK1,"1.46 fold enrichment (6-mer frequency, TF over GST control)"
same,binding signal,GABPA,"1.35 fold enrichment (6-mer frequency, TF over GST control)"
same,binding signal,ERG,"1.52 fold enrichment (6-mer frequency, TF over GST control)"
same,binding signal,ELF1,"1.5 fold enrichment (6-mer frequency, TF over GST control)"
same,binding signal,EHF,"1.46 fold enrichment (6-mer frequency, TF over GST control)"
same,binding signal,SPI1,"1.39 fold enrichment (6-mer frequency, TF over GST control)"
same,binding signal,SPIB,"1.39 fold enrichment (6-mer frequency, TF over GST control)"
same,binding signal,ELK3,"1.2 fold enrichment (6-mer frequency, TF over GST control)"
same,binding signal,FEV,"1.44 fold enrichment (6-mer frequency, TF over GST control)"
same,binding signal,ETV5,"1.37 fold enrichment (6-mer frequency, TF over GST control)"
same,binding signal,HSF1,"1.78 fold enrichment (6-mer frequency, TF over GST control)"
same,binding signal,SPIC,"1.37 fold enrichment (6-mer frequency, TF over GST control)"
same,binding signal,ELF4,"1.37 fold enrichment (6-mer frequency, TF over GST control)"
same,binding signal,ELK4,"1.44 fold enrichment (6-mer frequency, TF over GST control)"
same,binding signal,ETV2,"1.39 fold enrichment (6-mer frequency, TF over GST control)"
same,binding signal,ELF3,"1.53 fold enrichment (6-mer frequency, TF over GST control)"
same,binding signal,CRX,"2.37 fold enrichment (6-mer frequency, TF over GST control)"
same,binding signal,ETV1,"1.43 fold enrichment (6-mer frequency, TF over GST control)"
